Sampled rows, rich in hits. Any-hit rate of the full collection: about 2.1%.
Mito fusion act = inhibitors of mitochondrial division or activators of mitochondrial fusion | S. cerevisiae fusion-defective mutant growth rescue, CellTiterGlo 48 h | Potency, µM (series often up to 46.1 µM), without a hit: at the top dose growth rescue (activation), usual class: activators | 0.23% of 320,000 active | AID 485298; also: potency is read from the fitted curve at half-maximal effect; % of control where 0% means no effect; nearly all actives have a fitted effect of over 45% in size
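Compounds are tested for their ability to restore growth of mitochondrial fusion-defective yeast strains at non-permissive 37C in YPEG medium over 48 hours. Viability is quantified by luciferase luminescence.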
B2AR arrestin = recruits beta-arrestin to the human beta2-adrenergic receptor | 0.02% of 330,000 active | Potency, µM (top dose mostly 46.1 µM), inactives show at the top dose activation, actives largely listed as activators | beta-arrestin recruitment to beta2AR, cell-based reporter;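 also: potency is read from the fitted curve at half-maximal effect; 0% = DMSO controls and full agonism = EC100 isoproterenol or metaproterenol; nearly all actives have a fitted effect of over 65% in size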
Target sequence (P07550 whole entry, looked up): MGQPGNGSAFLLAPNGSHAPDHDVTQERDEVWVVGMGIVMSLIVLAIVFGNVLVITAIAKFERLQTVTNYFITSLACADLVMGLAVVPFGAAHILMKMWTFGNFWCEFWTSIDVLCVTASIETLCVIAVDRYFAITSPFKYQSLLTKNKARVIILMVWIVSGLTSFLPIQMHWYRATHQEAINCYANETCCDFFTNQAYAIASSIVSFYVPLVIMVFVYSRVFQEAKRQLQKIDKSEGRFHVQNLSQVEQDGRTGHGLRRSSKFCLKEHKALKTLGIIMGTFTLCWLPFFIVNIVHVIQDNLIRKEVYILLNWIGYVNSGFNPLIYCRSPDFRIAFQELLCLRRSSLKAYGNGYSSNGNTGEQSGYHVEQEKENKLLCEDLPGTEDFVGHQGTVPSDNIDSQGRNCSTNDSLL
uPA generation = inhibitors of cell surface uPA generation | Potency, µM (highest dose often 38.3 µM), for the others: at the highest dose activity change, negative = inhibition, actives largely listed as inhibitors | 0.31% of 330,000 active | cell surface uPA generation assay, qHTS; active = well fitted inhibition curve with a large enough effect; inconclusive = small, poorly fitted or top-dose-only effect; inactive = no such curve, though single readings can be large or run the other way; tested in mouse RAW 264.7 cells; also: potency is read from the fitted curve at half-maximal effect; % is scaled to controls: 0 for no effect and ±100 for the full control effect; nearly all actives have a fitted effect of over 55% in size
ClpP mod = qHTS Assay for Activators of ClpP. ATP-dependent Clp protease proteolytic subunit (Bacillus subtilis (strain 168)), P80244. purified B. subtilis ClpP, FRET peptide cleavage, 20 min. Potency, µM (titrated, usually from 57.5 µM), inactives show at the highest dose activity change, negative = active. 1.9% of 340,000 active; active = well fitted falling curve with a large enough effect; inconclusive = small, poorly fitted or top-dose-only effect; inactive = no such curve, though single readings can be large or run the other way; also: potency is read from the fitted curve at half-maximal effect; the source files actives as falling curves though it sought activators and does not explain the sign; nearly all actives have a fitted effect of over 65% in size
Target sequence (P80244 whole entry, looked up): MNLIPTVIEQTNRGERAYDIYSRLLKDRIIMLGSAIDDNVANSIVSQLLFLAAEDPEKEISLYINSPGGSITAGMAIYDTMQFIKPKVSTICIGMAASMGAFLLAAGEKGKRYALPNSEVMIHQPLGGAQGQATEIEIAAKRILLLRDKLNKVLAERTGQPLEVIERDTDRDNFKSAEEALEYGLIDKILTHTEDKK
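ClpP 10 microg/mL final, pH 8 Tris/KCl buffer with BSA, glycerol, Tween-20; compound pinned in; FRET-FV substrate; RT 20 min; Ex320/Em430; ΔFRET vs ADEP 5.8 microM, DMSO, no enzyme.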
Giardia killer = Giardia lamblia killing | 0.15% of 340,000 active | Giardia lamblia trophozoite viability | AID 540267 | activity change, % at 7.66 µM, hits read low; in the data active = activity change below about -80%; inconclusive = between about -30% and that limit;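 also: parasites exposed to compound for two days anaerobically before the ATP read; % is scaled to controls: 0 for no effect and ±100 for the full control effect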
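Compounds were tested on trophozoites seeded at 100 cells/well and held 48 hrs at 37 deg C anaerobically. An ATP-based luminescent kit measured the remaining live cells.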
p53 reactivation = mutant p53 re-activation in reporter cells; Potency, µM (top dose mostly 92.2 µM), for inactives: top-dose activity change, positive = activation, usual class: activators; AID 504706; 0.063% of 320,000 active; H1299 p53-A138V BP100-luciferase reporter, luminescence, 24 h; also: potency is read from the fitted curve at half-maximal effect; % of control where 0% means no effect; nearly all actives have a fitted effect of over 45% in size
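H1299 (p53-null), stable ts p53-A138V + BP100-Luc; 1000 cells/well, Opti-MEM/10% FBS; cpd 4 pt, 1:5; 24 h, 37 deg C, 5% CO2; detection reagent 10 min RT; luminescence.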
Starred values were filed as active, the others as inactive; ? = inconclusive; . = not tested or not shown. Unless noted, calls follow the shape of the dose curve; as a rule, active = well fitted curve in the direction sought with a large enough effect; inconclusive = small, poorly fitted or top-dose-only effect, or another doubt; inactive = no such curve, though single readings can be large; an effect the other way counts as inactive or inconclusive.

SMILES	Mito fusion act	B2AR arrestin	uPA generation	ClpP mod	Giardia killer	p53 reactivation
O=C(COc1ccc(S(=O)(=O)NC2CCCCC2)cc1)Nc1ccc(C(F)(F)F)cc1	.	.	.	0%	.	.
Cc1cccc(NC(=S)NC(=O)C2CC2)c1	-7%	?	.	.	.	25µM*
CC1CCCCC1NC(=O)COC(=O)COc1ccccc1Cl (centres undefined)	-11%	0%	.	1%	7	0%
CC(=O)N1N=C(c2ccc(Br)cc2)OC12CCCC2	-6%	-1%	2%	1%	-16	-3%
CC(C)NS(=O)(=O)c1ccc2nc(NC(=O)c3cncc(Br)c3)sc2c1	.	.	.	0%	.	.
CC(C)(C)c1csc(NC(=O)Cc2cccs2)n1	-4%	-1%	6%	-8%	-1	3%
Cc1c(-c2ccccc2)c(=O)oc2cc(O)ccc12	?	0%	-1%	4%	-4	14%
COc1ccc(C(=O)Nc2ccc(OCc3cc(=O)n4ccccc4n3)cc2)cc1	.	.	.	4%	.	.
CN(C)CCCC1(O)c2ccccc2C=Cc2ccccc21	-3%	-1%	-2%	28µM*	3	-11%
Cc1cccc(C)c1NC(=O)C1(C)CN(S(C)(=O)=O)CC(=O)N1Cc1ccco1 (centres undefined)	.	.	.	0%	.	.
COc1ccc(NC(=O)Nc2nnc(-c3cccs3)s2)cc1	-6%	0%	4%	-5%	-3	27%
O=C(Cc1ccc(F)cc1)NC1CC(=O)N(c2ccccc2)C1 (centres undefined)	.	.	.	1%	.	.
COc1ccc(C(=O)NCc2c(C)oc(C)c2C(=O)O)cc1	3%	0%	-4%	16µM*	-8	.
CN(C)S(=O)(=O)c1cccc(NC(=O)COC(=O)CCSc2ccc(Cl)cc2)c1	-1%	0%	-1%	-1%	-14	7%
COc1ccc2[nH]c(=O)c(-c3noc(-c4ccccc4)n3)cc2c1	1%	0%	-1%	-12%	13	?
N#Cc1cnn2cc(-c3ncc(C(F)(F)F)cc3Cl)cnc12	6%	0%	.	28µM*	-6	1%
CCOC(=O)C1=C(O)C(=O)NC(c2ccccc2)=C(OCC)C1	.	0%	-1%	-3%	-5	?
CC1C(=O)N2CCCc3cc(S(=O)(=O)Nc4ccccc4C(N)=O)cc1c32 (centres undefined)	13%	0%	-9%	32µM*	1	-3%
COc1ccc(C(=O)NCC(c2cccnc2)N2CCc3ccccc3C2)cc1OC (centres undefined)	.	.	.	1%	.	.
COc1ccc(C2C(C#N)=C(C)NC3=C2C(=O)CC(C)(C)C3)cc1 (centres undefined)	0%	0%	-5%	28µM*	0	-3%
CCCCN(C)CCCNC(=O)Cn1ncc2c3ccccc3n(Cc3cc(C)ccc3C)c2c1=O	.	.	.	5%	.	.
COc1cccc(Cn2c(N)c(C#N)c3nc4ccccc4nc32)c1OC	5%	0%	-1%	13µM*	3	-3%
Cc1c(C)n(CC(O)CN2CCCCC2)c2ccccc12 (centres undefined)	-3%	0%	2%	32µM*	-4	2%
CC(C)OC(=O)c1c(NC(=O)c2ccco2)sc2c1CCCCC2	8%	-2%	-6%	28µM*	-6	6%
COCCn1c(=S)[nH]c2sc3c(c2c1=O)CCC(C)C3 (centres undefined)	?	0%	-2%	.	18	?
SMILES	Mito fusion act	B2AR arrestin	uPA generation	ClpP mod	Giardia killer	p53 reactivation
Cc1cc(C)nc(SCC(=O)c2ccc([N+](=O)[O-])cc2)n1	4%	0%	4%	-4%	3	0%
COc1ccc(/C=C/C(=O)Nc2ccc(-n3nncc3-c3ccc(OC)c(OC)c3)cc2)cc1OC	-1%	0%	-15%	25µM*	-1	-27%
CC(=O)NCCn1c(SCC(=O)NC2CCCCC2)nc2ccccc2c1=O	-1%	0%	-3%	32µM*	-5	-3%
CC(C)(C)C(=O)CSc1n[nH]c(-c2ccccc2)n1	.	.	.	-1%	.	.
Cn1c(-c2ccccc2O)cc2ccccc21	1%	0%	-2%	16µM*	-7	27%
Cc1ccc2nc(-c3ccc(NC(=O)C4CCCO4)cc3)[nH]c2c1 (centres undefined)	2%	0%	.	32µM*	?	8%
Cc1ccc(S(=O)(=O)N2CN(Cc3ccco3)c3nc4ccccc4nc32)cc1	2%	0%	-5%	-30%	-4	-15%
C=CC[n+]1ccc(/C=C2\C=Cc3cc(C)ccc3N2CC)c2ccccc21	-12%	0%	2.5µM*	0%	23	0%
O=C(NCc1ccc2c(c1)OCO2)c1ccc(CSCc2ccc(Cl)cc2)o1	18µM*	0%	7%	-6%	-2	-2%
CN(C)c1oc(-c2ccc(OCc3ccccc3)cc2)nc1C#N	20%	-2%	5%	13µM*	5	?
CCOC(=O)Cn1cc(C#N)c2ccccc21	2%	-1%	-1%	2%	2	4%
O=[N+]([O-])c1cccc(-c2nc(-c3cccs3)c(-c3cccs3)[nH]2)c1	6%	5%	1%	-14%	-8	-4%
COc1cccc(-c2nnc(NC(C)=O)o2)c1	-2%	0%	3%	?	-11	4%
CCCCc1nc(NCCNC(=O)c2ccccc2)c(C#N)c2c1CSC(C)(C)C2	-13%	0%	5%	28µM*	-3	-1%
CN1CCN(CCCNC(=O)Nc2cccc3ccccc23)CC1	1%	0%	-5%	16µM*	3	17%
COc1cc2cc(CN(CCO)C(=O)c3cccs3)c(=O)[nH]c2cc1OC	2%	0%	.	32µM*	-10	1%
COc1ccc(Nc2nc(-c3cc4cccc(OC)c4oc3=O)cs2)cc1	-1%	0%	-2%	3%	-6	11%
CCC1CN(C(=O)Nc2cc(Cl)c(OC)cc2OC)c2ccccc2O1 (centres undefined)	.	.	.	1%	.	.
Cc1cc(NC(=O)CSc2nc(-c3ccco3)cc(C(F)(F)F)n2)no1	-1%	0%	-10%	25µM*	-22	-1%
CCCCn1nnc(NC(=O)c2ccc(-c3cccc(Cl)c3)o2)n1	6%	0%	-3%	32µM*	14	12%
CCCCCOC(=O)Cc1c(O)c2ccccc2[nH]c1=O	11%	0%	7%	16µM*	-4	2%
CCCN(C(=O)c1cc2c(s1)-c1ccccc1SC2)c1ccccc1F	.	.	.	32µM*	.	.
COc1ccc(-n2nc3c(c2NC(=O)C(C)Oc2ccccc2)CS(=O)C3)cc1 (centres undefined)	0%	0%	-8%	32µM*	10	0%
CCCCC(=O)NC(=S)Nc1cccc(NC(=O)c2ccco2)c1	5%	0%	-4%	25µM*	12	-14%
CCOC(=O)c1ccc2c(c1)N(Cc1cccc(C(F)(F)F)c1)C(=O)c1ccccc1S2(=O)=O	.	.	.	-3%	.	.

Screens: PubChem, National Center for Advancing Translational Sciences (NCATS)
